Results published in PubChem BioAssay (NCI).
The panel holds about 79,000 compounds, 15% with a hit somewhere; the sample as a whole holds those more often. Activity calls are given as the source filed them. No stated cut-off is given here; in the data, active means growth inhibition above about 70%; inactive means the rest.

Assay: NCI Yeast Anticancer Drug Screen. Data for the mlh1 strain (AID 171);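 further: 0% = growth of vehicle-treated control cultures of the same strain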
Details: S. cerevisiae mlh1 strain growth inhibition, hits give high values
Experimental: Growth inhibition of yeast strains with defined genetic alterations is measured as a screen for potential anti-cancer activity. Selected strains with alterations in DNA damage repair or cell cycle control were exposed to compounds and growth inhibition was measured relative to vehicle treated controls. The strain used in this assay is mlh1

Measured: growth inhibition

O=C(O)C1CCCCC1c1c2ccc(=O)c(O)c-2oc2c(O)c(O)ccc12 (stereo not given)
active: at 100.0 µM 74%
inactive: at 1.2 µM -30% | at 3.7 µM -9% | at 11.0 µM -33% | at 33.0 µM 38%

Cc1ccc(-n2cc(-c3ccc(Cl)cc3)c(C#N)c2N)cc1
inactive: at 1.2 µM -6% | at 3.7 µM -5% | at 11.0 µM -1% | at 33.0 µM -2% | at 100.0 µM -4%

CN(C)c1ccc(Sc2ccc3nc(N)nc(N)c3c2)cc1
inactive: at 1.2 µM -4% | at 3.7 µM -8% | at 11.0 µM -16% | at 33.0 µM -9% | at 100.0 µM 18%

CC(C)/C(Cl)=N\OC(=O)Nc1ccccc1F
inactive: at 1.2 µM 3% | at 3.7 µM 5% | at 11.0 µM 14% | at 33.0 µM 22% | at 100.0 µM 20%

C(CCSC1=NCCN1)CSC1=NCCN1 (tested in a mixture with another compound)
active: at 11.0 µM 83% | at 33.0 µM 99% | at 100.0 µM 98%
inactive: at 1.2 µM 5% | at 3.7 µM 20%

S=c1[nH]nc(Nc2ccc(Cl)cc2)s1
inactive: at 1.2 µM -7% | at 3.7 µM -2% | at 11.0 µM -4% | at 33.0 µM 8% | at 100.0 µM 61%

CC[C@@]1(O)C(=O)OCc2c1cc1n(c2=O)Cc2cc3c(N)cccc3nc2-1
inactive: at 1.2 µM 1% | at 3.7 µM 6% | at 11.0 µM 11% | at 33.0 µM 16% | at 100.0 µM 2%

CC(=O)[O][Bi]([c]1ccccc1)[c]1ccccc1
inactive: at 1.2 µM 28% | at 3.7 µM 30% | at 11.0 µM 40%
active: at 33.0 µM 89% | at 100.0 µM 95%
